# Results reported in publication PMC7862700, “An all-to-all approach to the identification of sequence-specific readers for epigenetic DNA modifications on cytosine”.
# What was measured:
# Test in all cases: DAPPL (digital affinity profiling via proximity ligation, sequencing); 10 mM Tris-HCl pH 7.5, 50 mM NaCl, 1 mM DTT, 4% glycerol, room temperature, 30 min; GST-TFs on glutathione beads, 16-mer random dsDNA library, 0.1% formaldehyde crosslink after washing; high values mean tight binding
# FEV = target: T1, FEV (Homo sapiens, UniProt Q99581 1-238); conditions: protein: recombinant; tags: N-terminal GST; dsDNA, one strand shown
# T1 sequence: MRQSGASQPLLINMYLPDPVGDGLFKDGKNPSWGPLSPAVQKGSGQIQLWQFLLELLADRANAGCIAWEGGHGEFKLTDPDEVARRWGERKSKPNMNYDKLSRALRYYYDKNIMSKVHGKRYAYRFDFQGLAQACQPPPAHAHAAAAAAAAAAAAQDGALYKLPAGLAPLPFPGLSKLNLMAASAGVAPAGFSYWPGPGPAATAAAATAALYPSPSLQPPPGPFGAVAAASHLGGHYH
# Procedure, shortened: (§1)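 GST fusions of human transcription factors were expressed in yeast and captured with glutathione beads. Once given DNA barcodes and pooled alongside a tag-only sample, they were incubated for 30 min at room temperature with 200 nmole of a random double-stranded 16-mer DNA library in Tris/NaCl/DTT/glycerol buffer, then washed, crosslinked (0.1% formaldehyde), proximity-ligated, PCR-amplified and sequenced on an Illumina NextSeq500. The binding signal of each hexamer is its read frequency for a factor divided by its frequency for the tag-only sample.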
# ETV5 = ETV5 (Homo sapiens, UniProt P41161 1-510); conditions: protein: recombinant; tags: N-terminal GST; dsDNA, one strand shown
# Procedure, shortened: as §1
# HSF1 = HSF1 (Homo sapiens, UniProt Q00613 1-529); conditions: protein: recombinant; tags: N-terminal GST; chain copies: 3; dsDNA, one strand shown
# Procedure, shortened: as §1
# SPIC = target: T2, SPIC (Homo sapiens, UniProt Q8N5J4 1-248); conditions: protein: recombinant; tags: N-terminal GST; dsDNA, one strand shown
# T2 sequence: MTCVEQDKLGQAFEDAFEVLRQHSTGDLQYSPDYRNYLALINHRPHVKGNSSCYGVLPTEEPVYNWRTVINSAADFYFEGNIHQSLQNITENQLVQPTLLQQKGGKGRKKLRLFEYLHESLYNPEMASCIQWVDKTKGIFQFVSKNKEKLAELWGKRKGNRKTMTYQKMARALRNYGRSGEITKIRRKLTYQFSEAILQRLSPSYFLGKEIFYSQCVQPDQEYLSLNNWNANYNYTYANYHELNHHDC
# Procedure, shortened: as §1
# ELF4 = ELF4 (Homo sapiens, UniProt Q99607 1-663); conditions: protein: recombinant; tags: N-terminal GST; dsDNA, one strand shown
# Procedure, shortened: as §1
# ELK4 = target: T3, ELK4 (Homo sapiens, UniProt P28324-2 1-405); conditions: protein: recombinant; tags: N-terminal GST; dsDNA, one strand shown
# T3 sequence: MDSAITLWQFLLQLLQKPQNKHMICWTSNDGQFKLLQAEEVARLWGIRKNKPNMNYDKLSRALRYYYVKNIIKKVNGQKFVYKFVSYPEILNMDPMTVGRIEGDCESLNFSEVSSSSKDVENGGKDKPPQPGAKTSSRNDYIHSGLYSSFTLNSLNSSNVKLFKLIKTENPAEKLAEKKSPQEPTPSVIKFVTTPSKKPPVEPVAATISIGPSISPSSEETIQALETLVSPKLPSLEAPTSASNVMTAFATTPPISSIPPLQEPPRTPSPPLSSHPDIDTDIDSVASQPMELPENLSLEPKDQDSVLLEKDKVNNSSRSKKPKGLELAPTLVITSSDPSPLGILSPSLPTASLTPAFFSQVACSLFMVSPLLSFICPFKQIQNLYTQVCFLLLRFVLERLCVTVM
# Procedure, shortened: as §1
# ETV2 = target: T4, ETV2 (Homo sapiens, UniProt O00321 1-342); conditions: protein: recombinant; tags: N-terminal GST; dsDNA, one strand shown
# T4 sequence: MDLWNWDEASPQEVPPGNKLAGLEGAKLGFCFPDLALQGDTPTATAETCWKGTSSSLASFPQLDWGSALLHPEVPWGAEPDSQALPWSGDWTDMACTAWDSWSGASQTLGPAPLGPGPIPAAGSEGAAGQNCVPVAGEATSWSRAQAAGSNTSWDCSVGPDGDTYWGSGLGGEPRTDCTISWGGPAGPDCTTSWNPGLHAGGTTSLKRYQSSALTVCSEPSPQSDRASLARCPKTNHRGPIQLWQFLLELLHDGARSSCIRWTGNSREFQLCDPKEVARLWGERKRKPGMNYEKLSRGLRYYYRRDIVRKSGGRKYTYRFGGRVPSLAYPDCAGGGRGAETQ
# Procedure, shortened: as §1
# ELF3 = target: T5, ELF3 (Homo sapiens, UniProt P78545 1-371); conditions: protein: recombinant; tags: N-terminal GST; dsDNA, one strand shown
# T5 sequence: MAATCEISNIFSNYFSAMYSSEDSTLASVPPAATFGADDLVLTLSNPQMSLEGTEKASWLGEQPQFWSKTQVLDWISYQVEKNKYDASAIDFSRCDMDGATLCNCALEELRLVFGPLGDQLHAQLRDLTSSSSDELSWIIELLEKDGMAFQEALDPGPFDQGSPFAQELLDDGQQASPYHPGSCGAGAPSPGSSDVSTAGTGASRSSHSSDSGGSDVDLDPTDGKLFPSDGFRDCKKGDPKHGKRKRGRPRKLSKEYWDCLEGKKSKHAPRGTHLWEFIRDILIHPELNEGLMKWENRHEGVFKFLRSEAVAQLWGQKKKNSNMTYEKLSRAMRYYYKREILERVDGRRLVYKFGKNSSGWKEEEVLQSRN
# Procedure, shortened: as §1
# CRX = CRX (Homo sapiens, UniProt O43186 1-299); conditions: protein: recombinant; tags: N-terminal GST; dsDNA, one strand shown
# Procedure, shortened: as §1
# ETV1 = ETV1 (Homo sapiens, UniProt P50549 1-477); conditions: protein: recombinant; tags: N-terminal GST; dsDNA, one strand shown
# Procedure, shortened: as §1
# ERF = target: T6, ERF (Homo sapiens, UniProt P50548 1-548); conditions: protein: recombinant; tags: N-terminal GST; dsDNA, one strand shown
# T6 sequence: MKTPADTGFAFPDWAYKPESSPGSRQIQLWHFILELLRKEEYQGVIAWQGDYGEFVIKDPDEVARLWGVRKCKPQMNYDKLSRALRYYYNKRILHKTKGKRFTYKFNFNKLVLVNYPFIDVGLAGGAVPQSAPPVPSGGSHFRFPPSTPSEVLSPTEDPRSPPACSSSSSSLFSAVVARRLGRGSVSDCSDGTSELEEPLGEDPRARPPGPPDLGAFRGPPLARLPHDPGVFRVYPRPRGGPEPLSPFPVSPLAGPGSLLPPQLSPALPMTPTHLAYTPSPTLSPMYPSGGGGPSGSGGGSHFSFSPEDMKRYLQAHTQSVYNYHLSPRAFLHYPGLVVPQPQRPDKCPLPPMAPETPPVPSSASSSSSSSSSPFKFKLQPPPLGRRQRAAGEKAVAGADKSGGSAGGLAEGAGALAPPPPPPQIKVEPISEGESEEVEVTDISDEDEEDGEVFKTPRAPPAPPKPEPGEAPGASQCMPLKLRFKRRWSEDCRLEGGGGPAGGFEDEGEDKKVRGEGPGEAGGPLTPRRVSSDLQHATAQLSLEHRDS
# Procedure, shortened: as §1
# ETV3L = target: T7, ETV3L (Homo sapiens, UniProt Q6ZN32 1-361); conditions: protein: recombinant; tags: N-terminal GST; dsDNA, one strand shown
# T7 sequence: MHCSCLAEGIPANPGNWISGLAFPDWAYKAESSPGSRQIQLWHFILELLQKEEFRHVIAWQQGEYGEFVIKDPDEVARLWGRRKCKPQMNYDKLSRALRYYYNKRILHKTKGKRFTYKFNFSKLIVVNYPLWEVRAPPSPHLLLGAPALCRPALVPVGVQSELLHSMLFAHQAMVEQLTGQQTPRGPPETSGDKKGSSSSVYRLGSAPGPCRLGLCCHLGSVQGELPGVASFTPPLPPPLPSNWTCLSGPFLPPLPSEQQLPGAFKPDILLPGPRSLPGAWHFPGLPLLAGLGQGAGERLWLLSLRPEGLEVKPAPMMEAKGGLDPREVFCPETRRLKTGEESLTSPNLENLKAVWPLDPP
# Procedure, shortened: as §1
# ETS2 = target: T8, ETS2 (Homo sapiens, UniProt P15036 1-469); conditions: protein: recombinant; tags: N-terminal GST; dsDNA, one strand shown
# T8 sequence: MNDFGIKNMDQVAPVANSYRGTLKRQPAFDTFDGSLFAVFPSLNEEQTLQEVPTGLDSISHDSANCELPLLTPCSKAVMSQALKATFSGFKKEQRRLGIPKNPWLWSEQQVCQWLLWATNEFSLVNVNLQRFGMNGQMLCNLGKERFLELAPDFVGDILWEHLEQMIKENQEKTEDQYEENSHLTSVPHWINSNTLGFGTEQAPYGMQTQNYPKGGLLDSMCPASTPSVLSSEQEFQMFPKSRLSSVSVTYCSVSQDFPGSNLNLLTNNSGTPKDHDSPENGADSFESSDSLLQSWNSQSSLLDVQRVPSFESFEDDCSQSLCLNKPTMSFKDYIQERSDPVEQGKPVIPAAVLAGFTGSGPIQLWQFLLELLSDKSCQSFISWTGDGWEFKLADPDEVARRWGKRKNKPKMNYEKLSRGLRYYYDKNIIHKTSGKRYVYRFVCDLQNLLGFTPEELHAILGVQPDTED
# Procedure, shortened: as §1
# SPDEF = target: T9, SPDEF (Homo sapiens, UniProt O95238 1-335); conditions: protein: recombinant; tags: N-terminal GST; dsDNA, one strand shown
# T9 sequence: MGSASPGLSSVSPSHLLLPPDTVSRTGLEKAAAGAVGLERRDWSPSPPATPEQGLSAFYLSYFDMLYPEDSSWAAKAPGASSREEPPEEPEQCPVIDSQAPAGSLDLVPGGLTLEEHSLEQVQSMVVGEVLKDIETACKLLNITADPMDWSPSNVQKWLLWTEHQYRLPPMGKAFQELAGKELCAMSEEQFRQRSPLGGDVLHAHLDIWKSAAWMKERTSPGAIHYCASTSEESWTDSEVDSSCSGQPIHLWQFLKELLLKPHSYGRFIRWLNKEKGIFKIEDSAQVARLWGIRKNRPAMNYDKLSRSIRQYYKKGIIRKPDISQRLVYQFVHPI
# Procedure, shortened: as §1
# ETV7 = target: T10, ETV7 (Homo sapiens, UniProt Q9Y603 1-341); conditions: protein: recombinant; tags: N-terminal GST; dsDNA, one strand shown
# T10 sequence: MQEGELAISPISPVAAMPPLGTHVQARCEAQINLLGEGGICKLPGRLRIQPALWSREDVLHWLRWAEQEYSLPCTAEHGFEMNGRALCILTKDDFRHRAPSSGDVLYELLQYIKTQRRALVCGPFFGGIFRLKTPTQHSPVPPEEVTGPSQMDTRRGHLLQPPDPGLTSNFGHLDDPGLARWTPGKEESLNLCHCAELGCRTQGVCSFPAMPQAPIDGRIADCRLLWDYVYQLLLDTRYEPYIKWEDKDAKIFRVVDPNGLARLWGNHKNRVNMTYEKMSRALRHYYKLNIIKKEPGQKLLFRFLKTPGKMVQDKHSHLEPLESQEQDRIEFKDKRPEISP
# Procedure, shortened: as §1
# ELF5 = target: T11, ELF5 (Homo sapiens, UniProt Q9UKW6-2 1-255); conditions: protein: recombinant; tags: N-terminal GST; dsDNA, one strand shown
# T11 sequence: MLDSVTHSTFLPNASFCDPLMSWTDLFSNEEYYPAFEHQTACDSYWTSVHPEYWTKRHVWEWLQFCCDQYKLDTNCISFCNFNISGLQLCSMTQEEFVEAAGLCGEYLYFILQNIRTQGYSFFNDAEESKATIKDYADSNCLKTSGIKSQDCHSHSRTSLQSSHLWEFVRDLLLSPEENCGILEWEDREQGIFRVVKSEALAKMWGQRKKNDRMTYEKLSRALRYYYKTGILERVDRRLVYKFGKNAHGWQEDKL
# Procedure, shortened: as §1
# ETV3 = target: T12, ETV3 (Homo sapiens, UniProt P41162-2 1-143); conditions: protein: recombinant; tags: N-terminal GST; dsDNA, one strand shown
# T12 sequence: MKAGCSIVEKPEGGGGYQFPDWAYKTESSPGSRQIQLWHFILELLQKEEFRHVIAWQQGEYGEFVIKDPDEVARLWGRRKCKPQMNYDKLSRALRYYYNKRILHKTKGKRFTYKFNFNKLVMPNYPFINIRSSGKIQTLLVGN
# Procedure, shortened: as §1
# ETV6 = ETV6 (Homo sapiens, UniProt P41212 1-452); conditions: protein: recombinant; tags: N-terminal GST; dsDNA, one strand shown
# Procedure, shortened: as §1
# Sequence of ETV6 (P41212 whole entry): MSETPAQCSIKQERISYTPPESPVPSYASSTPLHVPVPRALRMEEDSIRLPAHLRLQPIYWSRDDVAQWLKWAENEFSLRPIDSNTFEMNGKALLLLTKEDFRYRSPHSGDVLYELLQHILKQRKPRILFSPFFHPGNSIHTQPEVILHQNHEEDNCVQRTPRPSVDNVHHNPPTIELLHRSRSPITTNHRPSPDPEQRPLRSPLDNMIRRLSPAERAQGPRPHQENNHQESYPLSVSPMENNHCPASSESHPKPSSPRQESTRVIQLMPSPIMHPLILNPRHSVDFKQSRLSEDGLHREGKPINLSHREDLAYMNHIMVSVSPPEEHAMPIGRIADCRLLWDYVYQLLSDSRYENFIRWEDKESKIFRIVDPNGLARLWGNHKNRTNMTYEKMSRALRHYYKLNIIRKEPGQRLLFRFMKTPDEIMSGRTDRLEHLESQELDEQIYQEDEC
# Sequence of ELF4 (Q99607 whole entry): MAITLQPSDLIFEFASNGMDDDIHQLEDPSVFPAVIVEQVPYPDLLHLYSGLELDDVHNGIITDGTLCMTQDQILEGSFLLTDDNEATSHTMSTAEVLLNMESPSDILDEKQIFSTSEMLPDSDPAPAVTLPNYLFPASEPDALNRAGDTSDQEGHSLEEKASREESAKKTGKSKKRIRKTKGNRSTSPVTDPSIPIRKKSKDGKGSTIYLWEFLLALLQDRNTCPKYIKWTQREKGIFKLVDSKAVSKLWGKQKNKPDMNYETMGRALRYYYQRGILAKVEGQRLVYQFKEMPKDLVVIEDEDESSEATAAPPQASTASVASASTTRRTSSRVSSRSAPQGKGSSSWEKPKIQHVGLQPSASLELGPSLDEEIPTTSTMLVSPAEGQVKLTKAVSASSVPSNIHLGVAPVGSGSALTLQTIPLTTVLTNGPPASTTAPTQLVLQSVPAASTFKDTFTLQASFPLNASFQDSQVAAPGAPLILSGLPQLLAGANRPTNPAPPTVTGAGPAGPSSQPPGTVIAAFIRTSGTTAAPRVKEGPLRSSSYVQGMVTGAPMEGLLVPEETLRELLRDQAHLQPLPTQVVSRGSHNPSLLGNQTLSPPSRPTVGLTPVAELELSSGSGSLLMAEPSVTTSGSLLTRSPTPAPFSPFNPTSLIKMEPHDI
# Sequence of ETV1 (P50549 whole entry): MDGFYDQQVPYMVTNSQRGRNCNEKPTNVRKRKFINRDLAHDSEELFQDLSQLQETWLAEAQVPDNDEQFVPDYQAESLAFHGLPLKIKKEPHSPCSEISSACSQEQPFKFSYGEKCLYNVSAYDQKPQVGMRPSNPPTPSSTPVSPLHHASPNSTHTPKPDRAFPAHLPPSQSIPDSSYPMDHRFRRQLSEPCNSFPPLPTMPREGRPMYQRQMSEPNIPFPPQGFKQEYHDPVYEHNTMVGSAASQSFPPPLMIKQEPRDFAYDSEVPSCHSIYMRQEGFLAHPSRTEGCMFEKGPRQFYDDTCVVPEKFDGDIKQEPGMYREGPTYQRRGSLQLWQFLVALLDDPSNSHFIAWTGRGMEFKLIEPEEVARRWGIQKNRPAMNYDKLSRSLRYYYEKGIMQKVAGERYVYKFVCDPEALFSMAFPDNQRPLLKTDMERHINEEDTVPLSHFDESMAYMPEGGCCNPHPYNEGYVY
# Sequence of ETV5 (P41161 whole entry): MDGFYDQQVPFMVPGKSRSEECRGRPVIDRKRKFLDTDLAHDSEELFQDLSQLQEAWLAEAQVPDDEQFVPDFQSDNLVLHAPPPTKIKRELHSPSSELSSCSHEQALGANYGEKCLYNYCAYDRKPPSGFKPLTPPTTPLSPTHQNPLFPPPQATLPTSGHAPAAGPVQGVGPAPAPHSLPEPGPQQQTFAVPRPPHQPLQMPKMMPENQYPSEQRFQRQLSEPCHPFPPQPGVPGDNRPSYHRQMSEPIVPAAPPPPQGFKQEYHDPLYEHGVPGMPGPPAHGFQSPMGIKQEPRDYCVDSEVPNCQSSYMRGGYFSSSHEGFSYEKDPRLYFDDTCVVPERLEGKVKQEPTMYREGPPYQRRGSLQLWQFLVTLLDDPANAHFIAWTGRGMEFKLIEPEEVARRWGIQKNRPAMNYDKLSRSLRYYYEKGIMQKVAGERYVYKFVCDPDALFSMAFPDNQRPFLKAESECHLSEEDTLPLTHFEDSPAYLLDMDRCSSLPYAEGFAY
# Sequence of CRX (O43186 whole entry): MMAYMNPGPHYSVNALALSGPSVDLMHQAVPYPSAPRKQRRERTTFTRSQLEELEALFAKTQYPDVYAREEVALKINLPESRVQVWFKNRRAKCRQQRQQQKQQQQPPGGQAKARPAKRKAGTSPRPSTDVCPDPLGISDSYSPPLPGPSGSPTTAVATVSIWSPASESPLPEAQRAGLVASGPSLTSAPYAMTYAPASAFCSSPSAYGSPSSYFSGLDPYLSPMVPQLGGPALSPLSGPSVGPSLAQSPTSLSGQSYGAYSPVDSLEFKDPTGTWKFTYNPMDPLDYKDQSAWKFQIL
# Sequence of HSF1 (Q00613 whole entry): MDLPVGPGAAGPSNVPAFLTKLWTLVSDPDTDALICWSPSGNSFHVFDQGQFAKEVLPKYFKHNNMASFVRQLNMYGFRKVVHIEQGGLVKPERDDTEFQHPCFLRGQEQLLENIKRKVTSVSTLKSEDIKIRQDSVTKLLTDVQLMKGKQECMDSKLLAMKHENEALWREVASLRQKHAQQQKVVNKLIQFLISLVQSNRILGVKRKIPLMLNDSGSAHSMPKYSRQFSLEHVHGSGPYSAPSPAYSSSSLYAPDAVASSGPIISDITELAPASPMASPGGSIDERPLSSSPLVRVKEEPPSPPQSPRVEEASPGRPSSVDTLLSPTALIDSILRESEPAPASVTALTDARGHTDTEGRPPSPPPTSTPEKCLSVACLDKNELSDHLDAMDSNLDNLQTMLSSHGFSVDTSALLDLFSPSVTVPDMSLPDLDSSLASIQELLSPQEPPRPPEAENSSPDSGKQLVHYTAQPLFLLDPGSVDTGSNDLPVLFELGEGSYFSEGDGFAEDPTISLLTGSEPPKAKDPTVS
sequence,measurement,setting,value
TCTGCC,binding signal,FEV,"1.38 fold enrichment (6-mer frequency, TF over GST control)"
same,binding signal,ETV5,"1.27 fold enrichment (6-mer frequency, TF over GST control)"
same,binding signal,HSF1,"1.35 fold enrichment (6-mer frequency, TF over GST control)"
same,binding signal,SPIC,"1.31 fold enrichment (6-mer frequency, TF over GST control)"
same,binding signal,ELF4,"1.53 fold enrichment (6-mer frequency, TF over GST control)"
same,binding signal,ELK4,"1.59 fold enrichment (6-mer frequency, TF over GST control)"
same,binding signal,ETV2,"1.24 fold enrichment (6-mer frequency, TF over GST control)"
same,binding signal,ELF3,"1.28 fold enrichment (6-mer frequency, TF over GST control)"
same,binding signal,CRX,"1.21 fold enrichment (6-mer frequency, TF over GST control)"
same,binding signal,ETV1,"1.36 fold enrichment (6-mer frequency, TF over GST control)"
same,binding signal,ERF,"1.35 fold enrichment (6-mer frequency, TF over GST control)"
same,binding signal,ETV3L,"1.31 fold enrichment (6-mer frequency, TF over GST control)"
same,binding signal,ETS2,"1.45 fold enrichment (6-mer frequency, TF over GST control)"
same,binding signal,SPDEF,"1.26 fold enrichment (6-mer frequency, TF over GST control)"
same,binding signal,ETV7,"1.49 fold enrichment (6-mer frequency, TF over GST control)"
same,binding signal,ELF5,"1.31 fold enrichment (6-mer frequency, TF over GST control)"
same,binding signal,ETV3,"1.35 fold enrichment (6-mer frequency, TF over GST control)"
same,binding signal,ETV6,"1.32 fold enrichment (6-mer frequency, TF over GST control)"
